PubChem BioAssay AID1508600 (Functional Genomics Laboratory (NCATS/FGL), 2020)
Hit rate of the full screen: of about 53,000 sequences, about 3,700 (7%) were called active. This is one part of a sample in which actives are shown more often than they occur.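 Rule for the calls: active = gene knockdowns whose robust z-score for IL-1 alpha signal is at least 2 or at most -2, so actives lie on both sides; inactive = the rest.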

experiment: Components of the Cytosolic LPS Sensing Pathway: Gene Identification via Genome-wide siRNA Screen; details: RAW264.7 macrophages, IL-1a HTRF, actives lie on both sides, screened at 100 nM (by protocol), cells primed 5 h with Pam3CSK4 first;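 note: robust z of the log signal after scaling to non-targeting control siRNA wells of the plate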
Outline: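 RAW264.7 mouse macrophages reverse-transfected with single siRNAs (100 nM final) for 48h, primed with Pam3CSK4 for 5 hours, then transfected with LipidA for 24 hour. Supernatant IL-1a read by HTRF; values normalized to negative-control median, log-transformed robust z-scores.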

Row | Sequence | z-score
1 | GCCACUGGAGUAUAGCCAGTT against Pcnx3 | 0.019 (inactive)
2 | CCUGGUUUACAUGUACGGGTT against Tap2 | 0.494 (inactive)
3 | GGUAUGUAACGGUAUUUAATT against Gja1 | 2.66 (active)
4 | CCUUACCCUGUUAUACAAGTT against Hirip3 | 2.69 (active)
5 | GGGAAAAUAUCAAGUGUAGTT against Tmem60 | 0.567 (inactive)
6 | GGAAGGCAUUGAAGCUGAATT against Armt1 | 0.447 (inactive)
7 | CCUUUACACGUAAAAGAAGTT against Zfp445 | -0.194 (inactive)
8 | GGAAAGCUUACAGUUGAAATT against 4933427D06Rik | 0.992 (inactive)
9 | GGUGCUGGAUGAAUUUGGGTT against Zp1 | -0.416 (inactive)
10 | GGUUUUAAUUGUUCAGACGTT against Lrrtm3 | 0.35 (inactive)
11 | CGUAUAAUAACUCCUUAUCTT against Hoxa1 | 2.17 (active)
12 | CCCAAUUAAUGAUCACCCATT against Tlcd2 | -3.04 (active)
13 | GGGCUUAUUCUGUUAAUAGTT against Mttp | -0.215 (inactive)
14 | GAAUCCGAGAUACGAGCCUTT against H2-D4 | 0.0829 (inactive)
15 | GGAUUGUCCUUGAUGGCUGTT against Plek2 | -0.116 (inactive)
16 | GGAUCUUGAUAGACUGAUGTT against Rhox5 | 0.362 (inactive)
17 | GCAUUUCUACUGGAUUGUGTT against Luc7l2 | 0.0609 (inactive)
18 | GGAUUCAGGCUGGAAAAUATT against Clrn1 | -1.04 (inactive)
19 | GCCCACGUUUUAAGUCUACTT against Ap1s3 | 3.69 (active)
20 | AACAGAUCUUCUCUGGUCCTT against Klra15 | -2.47 (active)
21 | GCCCUGCACCAGAAAAACATT against Stk40 | -0.662 (inactive)
22 | GGAGGUGCGCUUCUUUAACTT against Chst5 | 0.24 (inactive)
23 | GCAACGCAGUACUCUACCCTT against Tns2 | 0.557 (inactive)

Row | Sequence | z-score
24 | GGUAUGCAGUGAAGAGGAUTT against Paqr9 | 2.52 (active)
25 | CCGGUUCACUGCUUGACCUTT against Wbp1 | 0.87 (inactive)
26 | GGGUUGCCACAUGUUAUAUTT against Smad2 | -0.0821 (inactive)
27 | GGACUGUGAGGCCUAUGAATT against Cd72 | -0.1 (inactive)
28 | GGUGCUCAGCAUGUUUGCUTT against Avpr1b | -1.06 (inactive)
29 | GGACACUGCAAAAGAGGAGTT against Defa4 | 1.37 (inactive)
30 | CCCACAUUGCUUACCUUUCTT against Zfp523 | -0.762 (inactive)
31 | GCGGAAGCGUGAAUCCAAATT against Tigd3 | 3.13 (active)
32 | GGAGGACAAUGAGGACGAUTT against Chrac1 | 2.1 (active)
33 | GGACUUUAUUGAAAAUCUGTT against Zfp365 | 0.593 (inactive)
34 | GGGUUCAUAUGUUUUGGAUTT against C130050O18Rik | 1.38 (inactive)
35 | GCUACAGUAGUAAGACUAATT against Usp53 | 2.67 (active)
36 | GGCCCACGUCCUGUACAUUTT against Tdrd1 | 3.38 (active)
37 | GCCGAUUGUCCUAUCUCCATT against Spg7 | 1.63 (inactive)
38 | GGGCAAGAUGGUCAGUAGATT against Tpt1 | 0.627 (inactive)
39 | CCCUAAUGAAUGGUCUCAUTT against Tmem74 | -0.176 (inactive)
40 | CCUCAUGUUAAUCUGGAGATT against Gabre | 0.0167 (inactive)
41 | GGAGUCUGAAGAUGACAUGTT against Rplp1 | -0.775 (inactive)
42 | GGGCAUGCAAUGUUCAUGCTT against Rho | 0.095 (inactive)
43 | GGACACCUACUUGGUAUUGTT against Epor | -0.632 (inactive)
44 | GGAGACAAACUCAAAACUGTT against Lyplal1 | -1.12 (inactive)
45 | GGGUCUCUAUGGAAUCAAUTT against Ldha | 2.83 (active)
46 | CCUUGGAAUGCAUAGCCAATT against Sdk1 | 0.285 (inactive)

Row | Sequence | z-score
47 | GGCACAAUUAGCUAAGAAUTT against Abi3bp | -1.87 (inactive)
48 | GGUUCUACAUGUGAAACAATT against Zfp143 | -2.15 (active)
49 | GCAUGUUUUACAGUGUUCATT against Rxfp1 | 2.7 (active)
50 | CCUAUGUGUACUUCAUCCUTT against Elovl1 | 2.93 (active)
51 | GCAGAGGUACGUGUUUGACTT against Gdf5 | 0.933 (inactive)
52 | CCAGAAUUGAACUUCAAGUTT against 2610008E11Rik | -0.00302 (inactive)
53 | CCGUUUUCGCUUUGAGAAATT against Smarcad1 | 4.47 (active)
54 | GGGCCUUCAAAACGAGAAGTT against Cyp4f39 | 0.339 (inactive)
55 | CGAGAAGAUAUUUAAAGAGTT against Myo10 | -0.045 (inactive)
56 | GGCUUAUCAGUCCAUGAAGTT against Dhrs11 | -0.601 (inactive)
57 | GGCUUUUGUCAAACAGCAUTT against Ins1 | -2.9 (active)
58 | GCCCUUACAUUUUAUACUATT against Zfp93 | 1.1 (inactive)
59 | GCAAGAACGCAAGAUUCAATT against Acoxl | 0.581 (inactive)
60 | GCUCAUCUCCUUGAAUUCATT against Agbl5 | 0.31 (inactive)
61 | GGAGGUAAAGGAAAACUCUTT against Fmo1 | 0.27 (inactive)
62 | GGACCGCUUCAACAGUAUGTT against Tcfl5 | -0.525 (inactive)
63 | GGUUAGAGAUCUUUUGAAATT against St14 | -0.333 (inactive)
64 | GGCAAAUUCUGGAUCUGCUTT against Marf1 | -0.267 (inactive)
65 | CCUCAUUCGAUACAUCUGUTT against Ints3 | 0.319 (inactive)
66 | GGUUCACGAGCUAAGCUGUTT against Sec23b | -1.07 (inactive)
67 | CCAGUCCAUUGAAUAGUUCTT against Papola | 0.329 (inactive)
68 | GGAGGUGAAAGGCAAAACUTT against Poldip2 | -0.122 (inactive)
69 | GGAGUGCGGACGAUAAUACTT against Ppp1r3f | -1.97 (inactive)
